Assay outcomes deposited in PubChem by Buhrlage Lab, Dana-Farber Cancer Institute and Novartis Institutes for BioMedical Research (Cambridge, Mass).
UCHL1 block – inhibitors of human UCHL1 deubiquitinase; purified UCHL1, Ub-rhodamine cleavage fluorescence; inhibition, % at 20 µM; 47,000 tested, 0.2% active; AID 1645859, 2021
OTUD3 inh – inhibitors of human OTUD3 deubiquitinase. inhibition, % at 25 µM. 47,000 tested, 0.7% active. purified OTUD3, Ub-rhodamine fluorescence, 2 h
USP7 inh – inhibitors of human USP7 deubiquitinase | purified USP7, Ub-rhodamine cleavage fluorescence | 47,000 tested, 0.3% active | inhibition, % at 20 µM | Ubiquitin carboxyl-terminal hydrolase 7 (Homo sapiens), Q93009
USP10 block – inhibitors of human USP10 deubiquitinase. inhibition, % at 20 µM. 47,000 tested, 1.1% active. AID 1645856, 2021. purified USP10, Ub-rhodamine fluorescence, 60 min
USP8 block – inhibitors of human USP8 deubiquitinase | Ubiquitin carboxyl-terminal hydrolase 8 (Homo sapiens), P40818 | purified USP8, Ub-rhodamine cleavage fluorescence, 30 min | inhibition, % at 20 µM | 47,000 tested, 4.2% active | AID 1645853, 2021
Target sequence (P40818 whole entry, looked up): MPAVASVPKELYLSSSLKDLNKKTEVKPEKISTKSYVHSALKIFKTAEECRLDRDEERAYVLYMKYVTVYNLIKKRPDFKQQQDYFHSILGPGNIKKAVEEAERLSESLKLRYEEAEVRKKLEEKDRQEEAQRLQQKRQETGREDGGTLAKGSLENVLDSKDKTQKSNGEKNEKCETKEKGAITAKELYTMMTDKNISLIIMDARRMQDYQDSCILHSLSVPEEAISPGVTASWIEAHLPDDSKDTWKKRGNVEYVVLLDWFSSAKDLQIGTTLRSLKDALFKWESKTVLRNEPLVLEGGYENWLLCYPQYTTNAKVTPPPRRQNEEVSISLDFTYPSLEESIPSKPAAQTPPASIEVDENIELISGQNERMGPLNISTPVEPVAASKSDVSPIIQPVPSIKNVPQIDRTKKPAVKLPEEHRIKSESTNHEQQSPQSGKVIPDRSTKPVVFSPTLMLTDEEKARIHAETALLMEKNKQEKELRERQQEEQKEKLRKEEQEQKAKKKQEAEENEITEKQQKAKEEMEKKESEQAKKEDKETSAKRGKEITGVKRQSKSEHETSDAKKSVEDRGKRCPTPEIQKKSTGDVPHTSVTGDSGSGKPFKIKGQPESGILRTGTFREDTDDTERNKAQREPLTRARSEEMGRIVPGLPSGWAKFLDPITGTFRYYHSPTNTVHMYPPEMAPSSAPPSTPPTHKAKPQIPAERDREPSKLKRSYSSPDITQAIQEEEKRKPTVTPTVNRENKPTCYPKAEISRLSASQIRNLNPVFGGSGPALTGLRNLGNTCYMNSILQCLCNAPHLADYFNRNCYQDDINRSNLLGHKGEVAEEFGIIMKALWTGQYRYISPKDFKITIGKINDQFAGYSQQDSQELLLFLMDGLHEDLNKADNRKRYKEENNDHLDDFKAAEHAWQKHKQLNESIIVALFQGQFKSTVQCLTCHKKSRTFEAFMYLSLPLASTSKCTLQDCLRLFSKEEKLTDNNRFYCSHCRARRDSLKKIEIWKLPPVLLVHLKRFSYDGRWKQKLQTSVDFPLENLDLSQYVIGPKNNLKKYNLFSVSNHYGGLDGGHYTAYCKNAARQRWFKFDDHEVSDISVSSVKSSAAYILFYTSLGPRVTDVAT
Large screens that a line does not name were inactive. An excerpt weighted towards active compounds, which were near 4.9% of everything screened. Rule as the data show it: active = inhibition above about 30%; inactive = the rest.

CCc1ccc(NC(=O)Cn2c(=O)n(Cc3ccccc3)c(=O)c3nn(CC)cc32)cc1	USP7 inh 32, USP10 block 56, USP8 block 98
CCOc1cc(C2Nc3ccccc3C(=O)N2c2ccc3c(c2)OCO3)ccc1O (stereo unspecified)	USP8 block 31
O=C1C(=O)N(CCN2CCOCC2)C(c2ccc(F)cc2)C1=C(O)c1ccccc1 (stereo unspecified)	none
COCC1c2c(cnn2CC2CC2)CCN1C(=O)c1cc(C)on1 (stereo unspecified)	none
O=C(CC1CCCC1)N1CCC(O)(CN2CCC(F)(F)CC2)C1 (stereo unspecified)	none
Cn1c2ccc(F)cc2c2ncn(CCN3CCOCC3)c(=O)c21	none
COc1cc2c(=O)c(C(=O)c3ccc(F)cc3)cn(CC(=O)Nc3ccc4c(c3)OCCO4)c2cc1OC	none
O=C(CN1CCc2ccccc21)Nc1cc(C(=O)O)ccc1O	USP8 block 49.5
Cc1ccc(NC(=O)Cc2nnc3c(-c4nc(C5CC5)no4)cccn23)cc1F	UCHL1 block 31, USP7 inh 53, USP10 block 54, USP8 block 93
C[C@@H](C(=O)Nc1ccc2c(c1)OCO2)n1c(=O)[nH]c2ccccc2c1=O	USP8 block 85
Cn1nc(Cl)c(Cl)c1Oc1ccc(S(=O)(=O)Nc2ccc(Oc3ccc(C(F)(F)F)cn3)c(Cl)c2)cc1	USP10 block 69
O=C(Nc1ccc(F)cc1)c1cccnc1Nc1cccc(F)c1	none
COc1cccc(NC(=O)c2cc(-c3ccccc3)n[nH]2)c1	none
COc1ccc(C(=O)NCc2ccc(C(=O)Nc3ccc(F)cc3)o2)cc1	none
Cc1ccc2nc(-c3ccc(NC(=O)COC(=O)CCC(=O)Nc4sc5c(c4C(N)=O)CCC5)cc3)sc2c1	USP8 block 47.1
Cc1ccc(S(=O)(=O)Nc2cc(C(F)(F)F)ccc2Oc2ccc(C)c3c2CCC3)cc1	none
CC(C)c1ccc(NC(=O)Cn2c(=O)n(Cc3ccncc3)c(=O)c3ncccc32)cc1	none
CC(=O)c1cccc(NC(=O)c2ccc3[nH]c4c(c3c2)CC(C)CC4)c1 (stereo unspecified)	USP8 block 82.8
Cc1cc(N2CCCCC2)n2nc(CN3CCC4(CC3)OCCO4)nc2n1	none
COc1ccc(Nc2nc(C(=O)NCc3ccccc3)cc3occc23)cc1	USP8 block 55
Cn1c(O)c(C2=Nc3ccccc3SC(c3ccc(Cl)cc3)C2)c(=O)n(C)c1=O (stereo unspecified)	none
COc1cccc(NC(=O)N2CCC3(CC2)C(=O)Nc2ccccc23)c1	none
CCOC(=O)N1CCN(S(=O)(=O)c2ccc(C(=O)Nc3ccc(OC)c4ccccc34)cc2)CC1	USP8 block 56
CCOC(=O)c1cc2c(ccn2-c2ccc(F)cc2)n1CC(=O)Nc1ccc2c(c1)OCCO2	USP10 block 37, USP8 block 54
CCOC(=O)c1ccc(NC(=O)c2ccc(SCCN3CCOCC3)nc2)cc1	none
COCCCNc1nc2c(-c3ccc(Cl)cc3)nnn2c2ccccc12	none
CC(=O)c1cccc(NC(=O)COc2ncnc3sccc23)c1	USP8 block 39
COc1cccc2cc(-c3nnc(SCC(=O)c4ccc(F)cc4)n3C)oc12	USP8 block 39.4
COc1cc(C2=NO[C@]3(C(=O)Nc4ccccc43)[C@H]2C(=O)c2ccc(C)cc2)ccc1OCC#N	none
CC(=O)c1ccc(NC(=O)C2CC(=O)Nc3nc(SCc4ccccc4)nn32)cc1 (stereo unspecified)	USP10 block 30.4
O=C(COc1ccc2ccccc2c1)NCc1nnnn1-c1ccc(F)c(F)c1	none
Cc1occc1CNC(=O)C(=O)Nc1ccc(-n2cncn2)c(F)c1	none
Fc1cc(F)c2[nH]cc(-c3nnnn3-c3ccc4ccccc4c3)c2c1	USP10 block 31, USP8 block 55
CN1CCN(c2cc(-c3ccc(F)cc3)nc(-c3cccnc3)n2)CC1	none
Cc1cc(C)n(-c2nnc(NCc3ccc(Cl)cc3)nn2)n1	USP8 block 45.2
Fc1ccc(OCc2nc(-c3cccc(-c4ccn[nH]4)c3)no2)cc1	USP8 block 33
CC(C)c1ccc(NC(=O)COC(=O)c2ccc3[nH]c4c(c3c2)CCCC4)cc1	none
COc1cccc(-c2c(NC(=O)c3ccc(F)cc3)oc3ccccc3c2=O)c1	none
Cc1ccccc1NC(=O)Cn1cncc(-c2nc(-c3ccccc3)cs2)c1=O	none
COc1cc(N)c(Cl)cc1C(=O)OCC(=O)Nc1ccc(N2CCOCC2)cc1	USP8 block 38.7
CC(C)(C)Cc1nnc(-c2cnc3onc(C4CCCC4)c3c2)o1	USP8 block 35
CCOc1ccc(C(C)=O)cc1N1C(=O)C2C3C=CC(C3=C(c3ccccc3)c3ccccc3)C2C1=O (stereo unspecified)	none
NC(=O)c1ccc(NC(=O)Cc2cc(-c3ccc(F)cc3)on2)cc1	none
CC/C=C\C/C=C\C/C=C\CCCCCCCC(=O)O	UCHL1 block 35, OTUD3 inh 73, USP7 inh 41, USP10 block 54, USP8 block 39
CC(C)c1ccc(NC(=O)Cn2c(CNC(=O)c3ccccc3)nc3ccccc32)cc1	none
Cc1ccc(CC(=O)Nc2ccc(C)cc2-c2n[nH]c(C3CC3)n2)cc1	USP10 block 30.2, USP8 block 63.5
CC(C)=CCC/C(C)=C/CC/C(C)=C/COc1c(O)cc(C=O)c(C=O)c1O	UCHL1 block 92, OTUD3 inh 84, USP7 inh 93, USP10 block 78, USP8 block 71
Cc1nc2ccccc2nc1SCC(=O)Nc1ccc2c(c1)OCO2	none
CCCn1c(C(O)c2cccc3ccccc23)nc2ccccc21 (stereo unspecified)	USP8 block 48.3
CC(=O)Nc1ccc(SCc2nc3ccccc3nc2C)cc1	USP8 block 39
COc1cccc(CNc2nccn(Cc3ccc(F)cc3)c2=O)c1	none
C(=C\c1nc(-c2cccc(-c3ccn[nH]3)c2)no1)/c1ccco1	USP7 inh 31, USP8 block 35
COc1ccccc1NC(=O)CSC1=NC2(CCCCC2)Nc2ccccc21	USP8 block 84
COc1nc2c(c(-c3ccco3)c1C#N)Cc1cc(NC(C)=O)ccc1-2	USP8 block 66
O=C(CSc1nnc(C2CC2)n1-c1ccccc1)c1ccc(F)c(F)c1	none
CCOc1ccc(C2/C(=C(\O)c3ccccc3)C(=O)C(=O)N2c2nc3ccc(F)cc3s2)cc1 (stereo unspecified)	USP7 inh 72
CC(=O)N1CCc2cc(S(=O)(=O)NC(Cc3ccccc3)C(=O)Nc3cccc(Cl)c3C)ccc21 (stereo unspecified)	OTUD3 inh 37.9, USP10 block 54.8, USP8 block 47.3
Cc1c(C(=O)Nc2cccc(Cl)c2)nnn1-c1cccc(F)c1	none
Cc1sc2nc(SCC(=O)Nc3ccccc3O)n(Cc3ccco3)c(=O)c2c1C	USP8 block 54
